Common to all, as to assay: NCI-60 one-dose screen, 48 h (100 = growth as untreated, 0 = no growth, -100 = all killed)
Common to all, as to settings: 10 µM unless noted

Test [1] concerns DU-145 prostate.
Test [2] deals with K-562 leukemia.
Test [3] has as its system MALME-3M melanoma.
Test [4] deals with MDA-MB-231 breast.
The subject of test [5] is RXF 393 renal.
Test [6] relates to SF-268 CNS.
Test [7] concerns SF-295 CNS.
Test [8] deals with SF-539 CNS.
In test [9] the test system is UACC-257 melanoma.
Test [10] deals with M14 melanoma.
For test [11], the system named is HCT-15 colon.
Test [12] relates to HT29 colon.
For test [13], the system named is SNB-75 CNS.
Test [14] has as its system SNB-19 CNS.
The subject of test [15] is U251 CNS.
Test [16] concerns PC-3 prostate.
Test [17] concerns SK-MEL-5 melanoma.
In test [18] the test system is UACC-62 melanoma.
In test [19] the test system is LOX IMVI melanoma.
The subject of test [20] is SK-MEL-28 melanoma.

Several values for one entry are separate records, joined by “and”; a condition that tells them apart may be missing. Identical values can stand only once. The panel holds about 83,000 compounds, 20% with a hit somewhere; the sample as a whole holds those more often.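 In brief: 96-well plates, 48 h treatment, single concentration, percent growth endpoint.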 Values without a mark were called inactive. Activity calls are given as the source filed them. Rule for the calls: active = growth percent below 10; inactive = the rest.

On to `N#CCc1nnc(NC(=O)c2ccc(-n3c(=O)[nH]c4ccccc4c3=O)cc2)s1`, for which the growth in test [1] is 128%; in test [2] it was 101%; in [3], 95.3%; in test [4], 95.5%; in test [5], 112%; in [6], 115%. Further, the growth in test [7] is 93.6%; in test [8], 97.9%; in test [9], 104%; in test [10] it was 108%; in test [11], 97.1%; in [12], 116%. Besides, the growth in [13] was 86.8%; in [14], 94.6%; in test [15] it was 106%; in test [16] it was 105%; in test [17] it was 102%; in test [18], 86.8%. The growth is 90.5% in test [19] and 103% in test [20].

Take `COc1ccc(S(=O)(=O)Nc2ccc(-c3ccc4c(c3)NC(=O)/C4=C\c3ccc[nH]3)cc2)cc1OC`: the growth in test [1] is 10.4%; in [2], 28.7%; in test [3] it was -16.2% (active); in test [4], -46.1% (active); in test [5], -23% (active); in test [6], 65%. Moreover, the growth was 56.1% in test [7]; -46.5% (active) in test [8]; -10.7% (active) in test [9]; 0.851% (active) in test [10]; 41.4% in test [11]; 8.82% (active) in test [12]. Also, the growth in test [13] was 13.9%; in test [14], 3.61% (active); in [15], -58.5% (active); in test [16] it was 44.5%; in [17] it was 20.3%; in [18] it was -45.9% (active). Besides, the results for the growth in [19] and in test [20] were -30.1% (active) and -90.6% (active), respectively.

Take `Nc1cccc(-n2c(COc3ccc(I)cc3)nc3ccccc32)c1`: the growth in [1] is 96.2% and 95.5%; in [2] it was 61.5% and 99.3%; in test [3], 82.2% and 96.1%; in test [4] it was 56% and 102%; in [5] it was 82.3% and 106%; in test [6] it was 74.4% and 96.5%. Further, the growth in test [7] was 89.8% and 101%; in [8] it was 79.7% and 97.7%; in test [9], 99% and 101%; in [10], 91.5% and 108%; in test [11], 74.6% and 104%; in [12], 78.7% and 114%. Further, the growth in test [13] was 52.9% and 91.4%; in test [14] it was 93.5% and 98.6%; in test [15] it was 84.8% and 101%; in test [16] it was 63.9% and 104%; in test [17] it was 60% and 99.8%; in test [18], 57.6% and 92.2%. Further, the growth in [19] was 80% and 101%; in [20], 98.9% and 98.7%.

Turning to `COc1cc2cc(C(=O)N3C[C@@H](CCl)c4c3cc(OC(=O)N(CCC(=O)N3CCN(C)CC3)[C@H]3CCSSC3)c3ccccc43)[nH]c2c(OC)c1OC`, the growth was -10.5% (active) in test [1]; -8.96% (active) in test [2]; -96.7% (active) in [3]; -74.8% (active) in [4]; -94.5% (active) in test [5]; -10.3% (active) in test [6]. Also, the growth in [7] is -65.9% (active); in test [8] it was -80.3% (active); in test [9] it was -61.9% (active); in test [10] it was -77.2% (active); in test [11], -52.1% (active); in test [12], -49.4% (active). For the same compound, the growth in test [13] was -68.7% (active); in test [14], -7.02% (active); in test [15] it was -68% (active); in [16], -4.51% (active); in [17] it was -86.3% (active); in test [18], -91.8% (active). The values for the growth in test [19] and in test [20] were -99.5% (active) and -94.1% (active), respectively.

Take `Cc1cc(C2(c3cc(C)c(OCC(O)CNc4c(C)n(C)n(-c5ccccc5)c4=O)cc3C(C)C)OC(=O)c3ccccc32)c(C(C)C)cc1OCC(O)CNc1c(C)n(C)n(-c2ccccc2)c1=O` (stereo not given): the growth in [1] is 50.7%; in test [2], 4.53% (active); in test [3], 26.3%; in [4] it was -36.5% (active); in test [5], 1.98% (active); in test [6] it was 32.6%. Moreover, the growth in test [7] was 24%; in test [8], 38.9%; in test [9] it was 27.5%; in test [10] it was 29.2%; in test [11], 19.7%; in test [12], 13.4%. The growth in [13] was 46.6%; in test [14], 48.9%; in test [15], 22.5%; in [16] it was 12.9%; in test [17] it was -25.3% (active); in [18], 24.4%. Also, the growth in test [19] was 18.3%; in test [20], 33.8%.

Consider `CCOC(=O)/C(F)=C/C1CC1CCc1ccc(OCC)cc1` (stereo not given), for which the growth is 50.5% in test [1]; 98.3% in [2]; 89.9% in test [3]; 97.4% in test [4]; 96.2% in test [5]; 90.5% in test [6]. In addition, the growth in test [7] is 91.1%; in [8], 93%; in test [9], 105%; in test [10] it was 105%; in test [11], 70.6%; in [12] it was 58.5%. The growth was 81.3% in [13]; 95.4% in [14]; 104% in [15]; 85.2% in test [16]; 63.7% in test [17]; 87.5% in test [18]. Also, the growth in test [19] is 97.9%; in test [20] it was 110%.

The record behind these values is PubChem BioAssay (NCI).
